An excerpt weighted towards active compounds, which were near 31% of everything screened.
CYP2C19 activ: cytochrome P450 2C19 (human) activation; P33261; activation factor at 5 µM; AID 1025; recombinant CYP2C19, luciferin-H EGE luminescence; stronger effect = higher value; 0 = fully inhibited enzyme, 1 = untreated enzyme; 96,000 tested, under 10 active;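 active = activation factor of at least 2 at 5 µM in the primary screen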;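 also: 0 = wells with 2.5 mM tranylcypromine and 1 = vehicle-only wells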
Target sequence (P33261 whole entry, looked up): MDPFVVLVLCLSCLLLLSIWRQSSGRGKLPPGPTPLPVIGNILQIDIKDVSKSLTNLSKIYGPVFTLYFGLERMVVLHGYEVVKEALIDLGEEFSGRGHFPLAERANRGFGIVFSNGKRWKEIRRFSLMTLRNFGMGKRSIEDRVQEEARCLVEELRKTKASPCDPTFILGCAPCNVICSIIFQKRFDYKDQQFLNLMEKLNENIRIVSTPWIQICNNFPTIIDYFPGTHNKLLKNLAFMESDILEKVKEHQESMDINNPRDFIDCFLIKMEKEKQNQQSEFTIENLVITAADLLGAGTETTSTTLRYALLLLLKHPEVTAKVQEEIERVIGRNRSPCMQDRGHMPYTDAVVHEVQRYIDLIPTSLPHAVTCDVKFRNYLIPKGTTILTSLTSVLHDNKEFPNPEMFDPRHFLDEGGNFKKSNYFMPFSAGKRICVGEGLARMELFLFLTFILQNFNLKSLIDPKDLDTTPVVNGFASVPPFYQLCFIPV
CYP2C9 inh: human CYP2C9 inhibition | P11712 | CYP2C9 Supersomes, luciferin-H conversion, luminescence | inhibition, % at 5 µM | 20% of 96,000 active | AID 777;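 active = blocking of liver enzyme CYP2C9 beyond about 50% at 5 µM, limit read from the data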
CYP2C9 act: activators of human CYP2C9. activation factor at 5 µM. P11712. AID 1024. recombinant CYP2C9, luciferin-H conversion, luminescence; stronger effect = higher value; factor 1 = untreated enzyme, 0 = blocked. 1.4% of 96,000 active;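 active = activation factor of 2 or more for CYP2C9 at a 5 µM dose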;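 also: 0 = sulfaphenazole-blocked wells and 1 = vehicle-only wells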
CYP2C19 inhib: human CYP2C19 inhibition; 21% of 96,000 active; CYP2C19 Supersomes, luciferin-H EGE luminescence, 30 min; AID 778; inhibition, % at 5 µM;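 active = CYP2C19 inhibition above a set limit at 5 µM in the primary screen, cut at about 50% in these data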;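 also: plate controls were negative control wells for no effect and 2.5 mM tranylcypromine positive control for full effect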
An asterisk follows results filed as active.

For CCCN(CCC)C1=N/C(=C\c2ccco2)C(=O)N1c1ccccc1 the results were CYP2C19 activ 0.4, CYP2C9 inh 71*, CYP2C9 act 0.3 and CYP2C19 inhib 64*.
Cc1ccc(N(C)C(=O)N2CCN(S(=O)(=O)c3ccc4ccccc4c3)CC2)cc1 was read as CYP2C19 activ 0.4, CYP2C9 inh 34, CYP2C9 act 0.7 and CYP2C19 inhib 57*.
Screening CC(=O)Nc1ccc2c(c1)nc(CCN1CCN(C)CC1)n2C returned CYP2C19 activ 1.1, CYP2C9 inh -12, CYP2C9 act 1.1 and CYP2C19 inhib -10.
Screening CCOC(=O)c1cc(-c2ccncc2)nc2c1c(C)nn2C returned CYP2C19 activ 0, CYP2C9 inh 50*, CYP2C9 act 0.5 and CYP2C19 inhib 96*.
Screening CCOC(=O)C1CCN(C(=O)c2c(-c3c(Cl)cccc3Cl)noc2C)CC1 returned CYP2C19 activ 0.3, CYP2C9 inh 79*, CYP2C9 act 0.2 and CYP2C19 inhib 70*.
`N#CCSc1nnc(-c2ccccc2O)n1CCc1ccccc1` gave CYP2C19 activ 0.6, CYP2C9 inh -10, CYP2C9 act 1.1 and CYP2C19 inhib 41.
For Cc1ccc(N2CSC3=C(C#N)C(c4cccs4)CC(=O)N3C2)cc1 (stereo not drawn) the results were CYP2C19 activ 0.6, CYP2C9 inh 86*, CYP2C9 act 0.1 and CYP2C19 inhib 37.
For CC1CCCN(C(=O)C2CCN(S(=O)(=O)c3cccc4cccnc34)CC2)C1 (stereo not drawn) the results were CYP2C19 activ 0.5, CYP2C9 inh -228, CYP2C9 act 3.3* and CYP2C19 inhib 49.
`Cc1ccc(NC(=O)CC(=O)NCCN2CCOCC2)cc1` gave CYP2C19 activ 1.1, CYP2C9 inh -15, CYP2C9 act 1.2 and CYP2C19 inhib -15.
Cc1[nH]c2ccc(-c3nnc(SCC(=O)N4CCCc5ccccc54)o3)cc2c1C was read as CYP2C19 activ 0.9, CYP2C9 inh 22, CYP2C9 act 0.8 and CYP2C19 inhib 12.
Screening Cc1[nH]c2ccccc2c1C(=O)COC(=O)C1CC(=O)N(Cc2ccccc2)C1 (stereo not drawn) returned CYP2C19 activ 0.2, CYP2C9 inh 67*, CYP2C9 act 0.3 and CYP2C19 inhib 78*.
O=C(O)c1cc(-c2ccc(O)cc2)nc2ccccc12 was read as CYP2C19 activ 1.1, CYP2C9 inh -3, CYP2C9 act 1 and CYP2C19 inhib -12.
For CC1(C)C(=O)Nc2ccccc2N1C(=O)COC(=O)C1CCCCC1 the results were CYP2C19 activ 0.4, CYP2C9 inh 61*, CYP2C9 act 0.4 and CYP2C19 inhib 62*.
Cc1ccc(S(=O)(=O)N2CCN(C(=O)CN3CCN(C)CC3)C2)cc1 was read as CYP2C19 activ 1, CYP2C9 inh 6, CYP2C9 act 0.9 and CYP2C19 inhib 0.
Screening COc1ccc(C)cc1NC(=O)C(=O)NNC(=O)c1ccco1 returned CYP2C19 activ 0.5, CYP2C9 inh -53, CYP2C9 act 1.5 and CYP2C19 inhib 50.
`O=C(Cn1nnc(-c2ccccc2F)n1)Nc1ccc(S(=O)(=O)NC2CCCC2)cc1` gave CYP2C19 activ 0.5, CYP2C9 inh 42, CYP2C9 act 0.6 and CYP2C19 inhib 45.
O=c1[nH]c(=O)n(Cc2ccco2)c2c1C(C(F)(F)F)(C(F)(F)F)N=C(Cc1ccccc1)N2 was read as CYP2C19 activ 0.7, CYP2C9 inh 76*, CYP2C9 act 0.2 and CYP2C19 inhib 33.
Cn1cc(CC(=O)NCCCN2CCCC2=O)c2ccccc21 was read as CYP2C19 activ 0.8, CYP2C9 inh -138, CYP2C9 act 2.4* and CYP2C19 inhib 16.
`COc1ccc(N2CSC3=C(C#N)C(c4cc(OC)c(OC)cc4OC)CC(=O)N3C2)c(OC)c1` (stereo not drawn) gave CYP2C19 activ 0.9, CYP2C9 inh 34, CYP2C9 act 0.7 and CYP2C19 inhib 9.
`CCC(c1nnc(SCC(=O)NC23CC4CC(CC(C4)C2)C3)o1)N(C)C` (stereo not drawn) gave CYP2C19 activ 0.9, CYP2C9 inh 4, CYP2C9 act 1 and CYP2C19 inhib 8.
Screening CCOC(=O)N1CCN(C(=O)c2ccc(CN(c3ccccc3)S(C)(=O)=O)cc2)CC1 returned CYP2C19 activ 0.8, CYP2C9 inh 54*, CYP2C9 act 0.5 and CYP2C19 inhib 24.
For CCc1cc2c(=O)n(-c3ccc(Br)cc3)cnc2s1 the results were CYP2C19 activ 0.9, CYP2C9 inh 17, CYP2C9 act 0.8 and CYP2C19 inhib 6.
`CC(NC(=O)Nc1ccc(Cl)cc1)C(c1cccs1)N1CCOCC1` (stereo not drawn) gave CYP2C19 activ 0.3, CYP2C9 inh 49, CYP2C9 act 0.5 and CYP2C19 inhib 68*.
Screening CC1CCN(S(=O)(=O)c2cccc(S(=O)(=O)N3CCOCC3)c2)CC1 returned CYP2C19 activ 0.8, CYP2C9 inh 25, CYP2C9 act 0.8 and CYP2C19 inhib 21.

Screens: PubChem BioAssay, Sanford-Burnham Center for Chemical Genomics
